A short description of test [1]: small molecules captured by biotinylated probe aFSTL3 – biochemical, small-molecule microarray, fluorescence 635/667, stem cell growth factor project, primary screen (AID 1064).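 Note: measures binding of the biotinylated anti-FSTL3 antibody to printed compounds.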 The note with it: higher = more signal.
Test [2] is described as follows: binders from COS7 lysate, DM2A8 probe, primary screen, torsin A project, cell lysate, small-molecule microarray, fluorescence 635/667 (AID 1065). The settings on record: higher = more signal, COS7 lysate expressing mutant human TOR1A.
A short description of test [3]: small molecules captured by biotinylated probe aFGF2 – biochemical, small-molecule microarray, fluorescence 635/667, stem cell growth factor project, primary screen (AID 1067).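 Note: measures binding of biotinylated aFGF2 protein to printed compounds on slides; z-score merges feature fluorescence and signal-to-noise across triplicate slides.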 The settings on record: higher = more signal.
Test [4] can be described thus: small molecules captured by biotinylated probe aFGF10 – biochemical, small-molecule microarray, fluorescence 635/667, stem cell growth factor project, primary screen (AID 1071).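 Note: score merges 667 nm spot intensity and signal to noise from triplicate slides.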 The note with it: higher = more signal.
For test [5], the target named is Neurogenic locus notch homolog protein 2 (Homo sapiens) (UniProt Q04721). The test can be described thus: small molecules binding Notch2 protein – biochemical, small-molecule microarray, 635 nm fluorescence, stem cell growth factors, primary screen (AID 1073). The settings on record: higher = more signal.
Test [6] deals with Pro-neuregulin-1, membrane-bound isoform (Homo sapiens) (UniProt Q02297). Nature of the test: small molecules binding neuregulin-1 protein – biochemical, small-molecule microarray, fluorescence 635/667, psychiatric disease protein project, primary screen (AID 1075).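 Note: score combines 667 nm spot fluorescence with signal to noise.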 The settings on record: NRG1 binding, 635 nm fluorescence, higher = more signal.
Test [7] has as its system Neuregulin-1 EGF-like domain. Nature of the test: small molecules binding NRG1 EGF domain – biochemical, small-molecule microarray, 635 nm fluorescence, primary screen (AID 1081).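 Note: binding of the protein to compounds printed on small-molecule microarray slides.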 The settings on record: higher = more signal.
Test [8] in a line: FRG1 expression reporter modulators in myotubes – cell-based, C2C12 myotubes, firefly/Renilla luciferase, luminescence, FRG1 inhibition for FSHD, primary screen (AID 1084). The settings on record: FRG1 promoter luciferase, higher = more signal, called active from +8 up or from −8 down.
Test [9] in a line: small molecules captured by biotinylated probe aFST – biochemical, small-molecule microarray, fluorescence 635/667, stem cell growth factor project, primary screen (AID 1086).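 Note: score merges 667 nm fluorescence with signal-to-noise of each printed compound spot.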 The note with it: higher = more signal.
Test [10] is described as follows: binders of probe aHhip on microarray, primary screen, stem cell growth factor project, biochemical, small-molecule microarray, fluorescence 635/667 (AID 1087).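 Note: score merges spot fluorescence at 667nm with spot signal to noise ratio.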 The settings on record: higher = more signal.
In test [11] the test system is PRMT1 (protein arginine N-methyltransferase 1). The test can be described thus: small molecules binding arginine methyltransferase PRMT1 – biochemical, small-molecule microarray, 635 nm fluorescence, primary screen (AID 1088).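 Note: binding of Prmt1 protein to compounds spotted on small-molecule microarray slides.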 The settings on record: higher = more signal.
Test [12] is described as follows: growth effects on S. cerevisiae YJM789 – YJM789 clinical isolate, OD600, 24 h, basal, primary screen (AID 1089).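 Note: growth of clinical yeast isolate S. cerevisiae YJM 789 seeded 1000 cells per well; test concentration not given here.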 The settings on record: higher = more signal, called active from +8 up or from −8 down.
Test [13] is described as follows: S. pombe growth modifiers, basal conditions – strain 972, OD600, 24 h, no modulator, primary screen (AID 1090).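 Note: basal condition with compound alone and no growth modifier present; test concentration not given here.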 The settings on record: S. pombe 972 growth, higher = more signal, called active from +8 up or from −8 down.
Test [14] can be described thus: budding yeast growth modifiers under rapamycin – strain BY4716, OD600, 96 h, primary screen (AID 1091). Note: test concentration not given here. The note with it: S. cerevisiae BY4716 + rapamycin, higher = more signal, called active from +8 up or from −8 down.
Test [15] concerns the target Torsin-1A-interacting protein 2 (Homo sapiens) (UniProt Q8NFQ8). The test can be described thus: small molecules binding lysate-expressed LULL1 – cell lysate, human LULL1 lysate, 635/667 nm fluorescence, primary screen (AID 1092).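 Note: score merges per-feature 667 nm fluorescence with signal-to-noise.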 The note with it: small-molecule microarray, hLULL1 lysate binding, 635 nm fluorescence; higher = more signal.
The nature of test [16]: optical density change of DRC41 E. coli – strain DRC41, OD650, 24 h, E. coli filamentation project, primary screen (AID 1093).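 Note: MC1000 strain lacking acrAB efflux and sulA so SOS filamentation is blocked; test concentration not given here.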 The settings on record: E. coli DRC41 growth, higher = more signal, called active from +8 up or from −8 down.
Test [17] can be described thus: probe aLefty2 binding to arrayed compounds – biochemical, biotinylated probe, 635/667 nm fluorescence, primary screen (AID 1094).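 Note: score merges spot fluorescence near 667 nm with spot signal-to-noise ratio.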 The settings on record: small-molecule microarray, higher = more signal.
Test [18] deals with Noggin (protein binding on small-molecule microarray). The test can be described thus: small molecules binding Noggin protein – biochemical, 635/667 nm fluorescence, primary screen (AID 1095).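 Note: score merges 667 nm feature fluorescence with signal to noise over triplicate slides.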 The settings on record: 635 nm fluorescence, higher = more signal.
For test [19], the target named is Neurogenic locus notch homolog protein 3 (Homo sapiens) (UniProt Q9UM47). The test can be described thus: small molecules binding NOTCH3 protein – biochemical, 635/667 nm fluorescence, primary screen (AID 1096). The settings on record: small-molecule microarray, 635 nm fluorescence, higher = more signal.
Test [20] in a line: probe aEGFR binding to arrayed compounds – biochemical, biotinylated probe, 635/667 nm fluorescence, primary screen (AID 1097).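 Note: probe is a biotinylated anti-EGFR antibody binding compounds printed on slides; score combines fluorescence near 667 nm and signal to noise of each spot.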 The note with it: small-molecule microarray, higher = more signal.

Calls of active or inactive are those of the source.

Chain of Torsin-1A-interacting protein 2 (Homo sapiens) (Q8NFQ8 whole entry, looked up): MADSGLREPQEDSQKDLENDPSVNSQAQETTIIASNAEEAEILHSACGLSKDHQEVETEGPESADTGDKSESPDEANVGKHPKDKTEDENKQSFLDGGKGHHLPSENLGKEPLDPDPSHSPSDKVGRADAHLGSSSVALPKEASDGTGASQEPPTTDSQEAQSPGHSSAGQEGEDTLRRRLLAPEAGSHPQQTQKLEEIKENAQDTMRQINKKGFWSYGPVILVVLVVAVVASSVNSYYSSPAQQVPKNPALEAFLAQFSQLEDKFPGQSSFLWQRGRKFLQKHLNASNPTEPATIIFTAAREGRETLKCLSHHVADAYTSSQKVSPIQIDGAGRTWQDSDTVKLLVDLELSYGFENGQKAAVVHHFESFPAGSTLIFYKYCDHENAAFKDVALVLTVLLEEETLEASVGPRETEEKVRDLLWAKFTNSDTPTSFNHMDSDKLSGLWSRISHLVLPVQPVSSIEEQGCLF
Chain of Pro-neuregulin-1, membrane-bound isoform (Homo sapiens) (Q02297 whole entry, looked up, the tested form may be a part, canonical isoform): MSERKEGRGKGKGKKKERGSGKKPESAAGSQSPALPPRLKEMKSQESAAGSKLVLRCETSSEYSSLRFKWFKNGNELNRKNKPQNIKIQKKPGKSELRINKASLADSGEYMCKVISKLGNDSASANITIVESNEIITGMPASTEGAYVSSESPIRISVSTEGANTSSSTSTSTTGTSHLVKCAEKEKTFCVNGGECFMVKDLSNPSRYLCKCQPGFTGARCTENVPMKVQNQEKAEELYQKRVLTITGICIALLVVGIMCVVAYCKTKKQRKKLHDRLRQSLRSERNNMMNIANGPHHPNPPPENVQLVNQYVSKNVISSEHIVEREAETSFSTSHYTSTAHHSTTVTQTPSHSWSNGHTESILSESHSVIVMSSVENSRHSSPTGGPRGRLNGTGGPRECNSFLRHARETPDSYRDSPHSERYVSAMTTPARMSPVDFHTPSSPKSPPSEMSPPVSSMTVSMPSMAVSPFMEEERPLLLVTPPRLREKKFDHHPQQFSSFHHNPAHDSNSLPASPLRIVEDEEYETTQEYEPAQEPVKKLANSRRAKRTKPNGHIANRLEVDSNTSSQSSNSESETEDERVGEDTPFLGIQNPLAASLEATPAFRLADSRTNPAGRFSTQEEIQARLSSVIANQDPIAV
Chain of Neurogenic locus notch homolog protein 2 (Homo sapiens) (Q04721 whole entry, looked up, canonical isoform): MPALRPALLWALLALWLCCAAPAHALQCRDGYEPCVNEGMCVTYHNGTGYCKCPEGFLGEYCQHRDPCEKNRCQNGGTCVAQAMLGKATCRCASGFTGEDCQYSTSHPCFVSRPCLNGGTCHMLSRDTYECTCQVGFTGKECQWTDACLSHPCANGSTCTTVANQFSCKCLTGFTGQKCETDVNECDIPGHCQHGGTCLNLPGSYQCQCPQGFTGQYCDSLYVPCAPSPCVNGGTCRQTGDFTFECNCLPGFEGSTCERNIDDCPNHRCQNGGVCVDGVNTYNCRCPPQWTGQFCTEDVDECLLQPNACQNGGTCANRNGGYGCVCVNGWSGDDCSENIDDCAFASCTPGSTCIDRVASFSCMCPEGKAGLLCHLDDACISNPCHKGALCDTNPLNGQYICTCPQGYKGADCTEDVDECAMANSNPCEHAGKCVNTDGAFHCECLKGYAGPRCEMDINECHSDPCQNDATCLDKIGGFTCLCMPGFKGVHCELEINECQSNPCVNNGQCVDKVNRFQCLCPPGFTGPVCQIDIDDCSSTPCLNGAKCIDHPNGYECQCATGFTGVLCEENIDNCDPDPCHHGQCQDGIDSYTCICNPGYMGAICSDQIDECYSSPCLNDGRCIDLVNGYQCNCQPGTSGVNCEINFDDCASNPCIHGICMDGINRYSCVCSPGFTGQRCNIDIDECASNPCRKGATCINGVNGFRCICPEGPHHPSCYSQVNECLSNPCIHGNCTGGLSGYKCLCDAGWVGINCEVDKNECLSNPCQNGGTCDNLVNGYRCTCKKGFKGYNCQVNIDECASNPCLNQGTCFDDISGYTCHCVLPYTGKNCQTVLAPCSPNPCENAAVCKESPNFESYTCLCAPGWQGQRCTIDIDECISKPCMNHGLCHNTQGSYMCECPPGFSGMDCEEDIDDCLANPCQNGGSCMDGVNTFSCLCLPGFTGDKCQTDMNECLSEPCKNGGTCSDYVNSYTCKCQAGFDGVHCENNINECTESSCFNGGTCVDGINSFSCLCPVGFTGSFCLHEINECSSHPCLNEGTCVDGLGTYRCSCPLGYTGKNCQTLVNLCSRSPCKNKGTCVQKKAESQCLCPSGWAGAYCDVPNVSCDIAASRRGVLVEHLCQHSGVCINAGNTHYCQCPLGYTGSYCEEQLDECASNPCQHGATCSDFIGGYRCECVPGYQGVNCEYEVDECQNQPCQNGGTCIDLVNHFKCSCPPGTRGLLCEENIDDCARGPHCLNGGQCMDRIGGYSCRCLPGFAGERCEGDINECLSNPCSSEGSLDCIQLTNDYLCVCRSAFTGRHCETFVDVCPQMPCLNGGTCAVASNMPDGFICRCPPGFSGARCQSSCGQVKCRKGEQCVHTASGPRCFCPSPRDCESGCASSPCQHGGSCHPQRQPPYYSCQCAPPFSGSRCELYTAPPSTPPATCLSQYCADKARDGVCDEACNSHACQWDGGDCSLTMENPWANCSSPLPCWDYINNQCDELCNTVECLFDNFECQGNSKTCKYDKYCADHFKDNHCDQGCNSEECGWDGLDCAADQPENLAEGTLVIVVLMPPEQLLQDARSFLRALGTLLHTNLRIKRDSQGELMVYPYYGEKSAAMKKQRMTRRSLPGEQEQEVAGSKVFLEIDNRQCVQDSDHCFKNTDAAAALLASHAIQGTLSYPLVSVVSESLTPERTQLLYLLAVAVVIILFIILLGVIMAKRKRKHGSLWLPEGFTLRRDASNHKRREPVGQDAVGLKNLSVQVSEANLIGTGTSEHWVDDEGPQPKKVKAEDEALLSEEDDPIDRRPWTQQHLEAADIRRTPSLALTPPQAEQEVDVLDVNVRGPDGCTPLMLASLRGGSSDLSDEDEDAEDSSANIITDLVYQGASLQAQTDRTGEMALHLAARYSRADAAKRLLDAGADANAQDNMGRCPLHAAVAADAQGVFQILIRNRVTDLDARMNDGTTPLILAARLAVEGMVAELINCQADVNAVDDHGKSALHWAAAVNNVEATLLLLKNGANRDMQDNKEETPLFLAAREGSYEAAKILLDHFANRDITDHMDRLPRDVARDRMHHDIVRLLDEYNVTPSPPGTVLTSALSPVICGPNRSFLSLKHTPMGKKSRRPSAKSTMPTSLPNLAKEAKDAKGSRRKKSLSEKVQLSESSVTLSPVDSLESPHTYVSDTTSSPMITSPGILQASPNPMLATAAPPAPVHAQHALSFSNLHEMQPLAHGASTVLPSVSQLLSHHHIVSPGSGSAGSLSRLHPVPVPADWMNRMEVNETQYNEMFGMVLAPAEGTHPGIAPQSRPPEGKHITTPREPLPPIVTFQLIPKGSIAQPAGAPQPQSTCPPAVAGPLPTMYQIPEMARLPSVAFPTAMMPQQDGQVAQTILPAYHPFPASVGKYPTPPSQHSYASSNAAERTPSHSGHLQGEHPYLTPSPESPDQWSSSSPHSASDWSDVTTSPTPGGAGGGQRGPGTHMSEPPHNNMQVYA

`O=C(NCCN1CCOCC1)C1N=C(c2ccc(OCCCO)cc2)N(c2ccccc2)O1` (stereo not given): the composite z-score in test [1] was found to be 0.377; in test [2], 1.4; in [3] it was 0.071; in test [4] it was 0.318; in test [5] it was 1.48; in test [6], 0.561. Also, the composite z-score in test [7] was found to be 1.3; in [9] it was 0.524; in [10], 0.075; in test [11] it was 1.54; in test [15] it was 3.22; in test [17] it was 0.443. Also, the results for the composite z-score in test [18], in [19] and in [20] were 1.19, 0.0538 and -0.0099, respectively. Also, the z-score in test [8] is 4.31 (inactive); in test [12], -0.101 (inactive); in test [13], -0.251 (inactive); in test [14], -0.36 (inactive); in [16] it was 1 (inactive).
Consider `O=C1N(Cc2ccccc2)c2ccccc2[C@@H]2OC(c3ccc(OCCCO)cc3)=N[C@]12CCS(=O)(=O)c1ccccc1`, for which the composite z-score is 0.625 in test [1]; 0.206 in test [2]; 0.0111 in [3]; -0.23 in test [4]; 0.888 in test [5]; 1.03 in test [6]. Also, the composite z-score in test [7] is 1.28; in test [9] it was 1.15; in test [10], -0.253; in test [11], 1.5; in test [15], 2.98; in [17], 0.169. The composite z-score in test [18] turned out to be 1.11; in test [19] it was 0.783; in test [20], 0.0248. Further, the z-score is -2.27 (inactive) in [8]; 0.805 (inactive) in test [12]; 1.11 (inactive) in [13]; 7.05 (inactive) in test [14]; 0.0515 (inactive) in test [16].
Regarding `COc1ccc(C#Cc2ccc3c(c2)[C@]2(C(=O)N3)[C@H](C(=O)NC[C@H](O)c3ccccc3)[C@H]3C(=O)O[C@H](c4ccccc4)[C@H](c4ccccc4)N3[C@@H]2c2ccc(O)cc2)cc1`, the composite z-score in [1] is -0.384; in test [2] it was 0.736; in test [3] it was -0.0824; in test [4], 0.857; in [5], 1.2; in [6], 1.52. The composite z-score was 1.34 in test [7]; 0.243 in test [9]; -0.201 in test [10]; 1.55 in test [11]; 2.98 in test [15]; 0.0078 in test [17]. In addition, the composite z-score in test [18] stood at 0.904; in test [19], 0.729; in [20], 0.0996. In addition, the z-score in [8] is 0.254 (inactive); in [12], 2.26 (inactive); in test [13], 0.984 (inactive); in [14] it was 2.2 (inactive); in test [16] it was -0.0198 (inactive).
Consider `O=C1[C@@]23C=C(Br)[C@H](C[C@@H]2CCOC3)[C@@]12CO2`, for which the composite z-score in [1] was -0.655; in test [2], 0.113; in [3] it was -0.103; in test [4], 0.283; in test [5], 0.306; in [6], -0.213. Besides, the composite z-score was -0.1 in [7]; -0.0444 in [9]; 0.0373 in test [10]; -0.414 in test [11]; 0.102 in [15]; -0.217 in test [17]. Besides, the composite z-score in test [18] stood at 0.721; in [19], 0.372; in test [20], 0.0372. Further, the z-score in [8] was -0.413 (inactive); in [12], 0.24 (inactive); in test [13], -2.31 (inactive); in test [14], -0.582 (inactive); in [16], -0.0015 (inactive).
As for `O=C1c2ccccc2[C@](Cc2ccccc2I)(C(=O)NCCN2CCOCC2)[C@H](c2ccc(CO)cc2)N1Cc1ccccc1Cl`, the composite z-score in [1] is 0.118; in [2], 0.469; in test [3] it was 0.07; in test [4], 0.915; in [5], 1.13; in [6], 1.24. Further, the composite z-score in test [7] was determined as 1.29; in [9], 0.511; in [10], 0.0274; in [11], 1.55; in [15], 2.45; in test [17], 0.225. In addition, the results for the composite z-score in test [18], in test [19] and in [20] were 0.72, 1.12 and 0.0523, respectively. The z-score in [8] is -1.96 (inactive); in test [12], -0.747 (inactive); in test [13], -0.0063 (inactive); in [14], -1.04 (inactive); in [16], -0.116 (inactive).

Source of the values: PubChem BioAssay.
